# Reference: PubChem BioAssay (NCATS)
# Records with an inconclusive call do not appear. Entries that show only a call come without a potency. Active and inactive are the calls of the source. Calls follow the shape of the dose curve; as a rule, active = well fitted inhibition curve with a large enough effect; inconclusive = small, poorly fitted or top-dose-only effect; inactive = no such curve, though single readings can be large or run the other way.
# Assay: qHTS Screen of the MIPE 4.0 Collection Against Ewings Sarcoma (TC32) (AID 1259256); also: nearly all actives have a fitted effect of over 45% in size
# Conditions: TC32 Ewing sarcoma viability, CellTiter-Glo, 48 h; series mostly up to 45.8 µM
# Source text: There is a large unmet medical need for treatments for Ewing sarcoma, a pediatric sarcoma. We sought to identify compounds that inhibited Ewing sarcoma cells in vitro with the goal to then test promising drugs in two drug combinations in vitro to look for synergistic drug combinations. Promising combinations would then proceed to additional validation, including in vivo testing.
# Using the NCATS developed oncology compound library called the Mechanism of Interrogation Plate (MIPE), four Ewing sarcoma cell lines were evaluated (TC32, TC71, RDES, EW8). Compounds, in a 12-point titration series, were incubated with cells for 48 hours and the read out was cell viability (CellTiter-Glo from Promega). These initial experiments were used to select appropriate concentrations of each single agent for subsequent two-drug matrix combinations such that the concentrations in the matrices would span both activity and non-activity.
# Cells, in the log phase of growth, were seeded in 5 uL of RPMI plus 5% FBS, […] L-glutamine, 100 U/ml penicillin and 100 ug/ml streptomycin into 1536-well solid-bottom white tissue culture treated Greiner Bio One Plates (789173-F) using a MultiDrop Combi (Thermofisher Scientific) dispenser and a small sterile cassette. One column was media alone to be used as a :"no cells" control. The plates were then covered with sterilized stainless steel gasketed lids from Kalypsys. After allowing cells to attach for 4 hours, 23 nL of test compound or control (negative control DMSO and positive control 9.2 uM Bortezomib-final) were added from a 1536-well polypropylene compound source plate to each well using a 1536 head pin tool from Kalypsys. Cells were then incubated for 48 hours at 37C, 95% relative humidity and 5% CO2. After 48 hours, plates were removed from the incubator and 3 uL of CellTiter-Glo (Promega) was added using an Aurora Flying Reagent Dispenser Bioraptor. Plates were incubated at room temperature for 10 minutes prior to reading the luminescence on the Viewlux (PerkinElmer). The relative luciferase units are used to calculate the percent activity using the activity of DMSO in the cells and no cells columns for normalization of no inhibition and full inhibition respectively.
# Potency is read from the fitted curve at half-maximal effect.
row,SMILES,Potency
1,CCOC(=O)[C@H](CCc1ccccc1)N[C@H]1CS[C@H](c2cccs2)CN(CC(=O)O)C1=O,4.18 µM (active)
2,CC(C)(C)C(=O)OCOP(=O)(COCCn1cnc2c(N)ncnc21)OCOC(=O)C(C)(C)C,inactive
3,Cn1c(=O)c2c(ncn2CC(O)CO)n(C)c1=O (stereo not given),inactive
4,COCCCOc1cc(C[C@@H](C[C@H](N)[C@@H](O)C[C@H](C(=O)NCC(C)(C)C(N)=O)C(C)C)C(C)C)ccc1OC,inactive
5,C[C@@H]1C[C@H]2[C@@H]3CCC4=CC(=O)C=C[C@]4(C)[C@@]3(Cl)[C@@H](O)C[C@]2(C)[C@@]1(OC(=O)c1ccco1)C(=O)CCl,11.8 µM (active)
6,COc1cc(NS(=O)(=O)c2ccc(N)cc2)nc(OC)n1,inactive
7,O=C(N[C@H](CO)[C@H](O)c1ccc([N+](=O)[O-])cc1)C(Cl)Cl,inactive
8,O=C(O)c1cc(=O)[nH]c(=O)[nH]1,inactive
9,CCCc1nc(C)c2c(=O)[nH]c(-c3cc(S(=O)(=O)N4CCN(CC)CC4)ccc3OCC)nn12,9.35 µM (active)
10,Cc1onc(-c2ccccc2Cl)c1C(=O)N[C@@H]1C(=O)N2[C@@H]1SC(C)(C)[C@@H]2C(=O)O,inactive
11,Cn1nnc2c(C(N)=O)ncn2c1=O,inactive
12,Cc1cccc(N(C)C(=S)Oc2ccc3ccccc3c2)c1,inactive
13,O=C(O)C1CCCN(CCC=C(c2ccccc2)c2ccccc2)C1 (stereo not given),9.35 µM (active)
14,CS(=O)(=O)c1ccc([C@@H](O)[C@@H](CO)NC(=O)C(Cl)Cl)cc1,18.7 µM (active)
15,CCCN[C@H]1CCc2nc(N)sc2C1,inactive
16,COc1cc2ncnc(Nc3cccc(Cl)c3)c2cc1OC,16.6 µM (active)
17,C[C@]12C=CC(=O)C=C1CC[C@@H]1[C@@H]2C(=O)C[C@@]2(C)[C@H]1CC[C@]2(O)C(=O)CO,inactive
18,CCOC(=O)c1ccc(OC(=O)CCCCCN=C(N)N)cc1,inactive
19,CCN(CC)CCn1c(=O)c(Cc2ccc(OC)cc2)nc2ccccc21,inactive
20,CC(C)Cn1cnc2c(N)nc3ccccc3c21,18.7 µM (active)

row,SMILES,Potency
1,O=C(NCC1CN(c2ccc(N3CCOCC3=O)cc2)C(=O)O1)c1ccc(Cl)s1 (stereo not given),inactive
2,O=C(O)c1cn(C2CC2)c2cc(N3CCNCC3)c(F)cc2c1=O,inactive
3,N[C@@H](C(=O)N[C@@H]1C(=O)N2C(C(=O)O)=C(Cl)CS[C@H]12)c1ccccc1,inactive
4,O=C(O)CSCC(=O)NC1CCSC1=O (stereo not given),inactive
5,COC(=O)Nc1nc2ccc(Sc3ccccc3)cc2[nH]1,1.18 µM (active)
6,CC(=O)CC(c1ccccc1)c1c(O)c2ccccc2oc1=O (stereo not given),inactive
7,COc1ccc2c(c1)c(CC(=O)OCC(=O)O)c(C)n2C(=O)c1ccc(Cl)cc1,inactive
8,CCCCS(=N)(=O)CCC(N)C(=O)O (stereo not given),inactive
9,Cc1noc(NS(=O)(=O)c2ccc(N)cc2)c1C,inactive
10,Clc1ccccc1CN1CCc2sccc2C1,inactive
11,CO[C@@H]1[C@@H](OC(N)=O)[C@@H](O)[C@H](Oc2ccc3c(O)c(NC(=O)c4ccc(O)c(CC=C(C)C)c4)c(=O)oc3c2C)OC1(C)C,5.9 µM (active)
12,CN(C)CCc1c[nH]c2ccc(C[C@H]3COC(=O)N3)cc12,inactive
13,Nc1[nH]c(=O)ncc1F,13.2 µM (active)
14,CC1CC2C3CCC4=CC(=O)C=C[C@]4(C)[C@@]3(F)[C@@H](O)C[C@]2(C)[C@@]1(O)C(=O)CO (stereo not given in full),inactive
15,CCC(=O)O[C@]1(C(=O)SCF)[C@H](C)C[C@H]2[C@@H]3C[C@H](F)C4=CC(=O)C=C[C@]4(C)[C@@]3(F)[C@@H](O)C[C@@]21C,inactive
16,CNS(=O)(=O)Cc1ccc2[nH]cc(CCN(C)C)c2c1,inactive
17,NC(=O)N1c2ccccc2CC(=O)c2ccccc21,inactive
18,CN(CCOc1ccc(CC2SC(=O)NC2=O)cc1)c1ccccn1 (stereo not given),inactive
19,CCC(=O)O[C@]1(C(=O)CCl)[C@@H](C)C[C@H]2[C@@H]3CCC4=CC(=O)C=C[C@]4(C)[C@@]3(F)[C@@H](O)C[C@@]21C,inactive
20,CC(N)C12CC3CC(CC(C3)C1)C2 (stereo not given),inactive
